Measured values: PubChem BioAssay (EPA / NIEHS)
Calls of active or inactive are those of the source. Rule for the calls: active = hit-call score of the fitted dose curve at least 0.9, where 1 is the maximum; inactive = score below 0.9.

Assay: BSK_BE3C_SRB: Viability Assessment in the BioMAP Diversity Plus: BE3C Assay (AID 2283028);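 for AC50: fitted both ways so AC50 may mark signal gain or loss versus DMSO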
Conditions: primary human bronchial epithelial cells
Method: BSK_BE3C is a cell-based, multiplexed-readout assay that uses bronchial epithelial cell, a human lung primary cell, with measurements taken at 24 hours after chemical dosing in a 96-well plate.BSK_BE3C_SRB is an assay component measured in the BSK_BE3C assay. It measures 0.1% sulforhodamine related to cell death using Sulforhodamine staining technology.Data from the assay component BSK_BE3C_SRB was analyzed into 1 assay endpoint. This assay endpoint, BSK_BE3C_SRB, was analyzed with bidirectional fitting relative to DMSO as the negative control and baseline of activity. Using a type of viability reporter, gain or loss-of-signal activity can be used to understand changes in the signaling. Furthermore, this assay endpoint can be referred to as a primary readout, because this assay has produced multiple assay endpoints where this one serves a signaling function. To generalize the intended target to other relatable targets, this assay endpoint is annotated to the cell morphology intended target family, where the subfamily is cell conformation.
The levels of cell surface (or secreted, indicated by the prefix "s") biomarker endpoints were measured by ELISA. Overt cytotoxicity to cells in confluent adherent cultures (all systems other than the BT system) was assessed by measuring total protein levels using sulforhodamine B (SRB) staining in parallel cultures at the time of biomarker measurements, indicated as SRB endpoints. For proliferation assays for adherent cell types, individual cell types are cultured at sub-confluence and relative cell numbers quantified by SRB staining at time points optimized for each system (48 h: 3C and CASM3C systems; 72 h: BT and HDF3CGF systems; 96 h: SAg system). SRB was performed by staining cells with 0.1% SRB after fixation with 10% TCA and reading wells at 560 nm.Viability and proliferation of PBMC (T cells) was quantified by Alamar Blue reduction for the SAg and BT systems. For PBMC viability (referred to as PBMC Cytotoxicity within the assay endpoint names), cells were plated (75,000/well in a 96-well plate) and then chemical samples added for 1 h before addition of activators, SEB and TSST-1 (20 ng/mL final concentration each). Cells were incubated for 90 h. Then, Alamar Blue (20 uL/well) (Invitrogen, Cat DAL1100) was added for 6 h, and the plates were read with a fluorescence microplate reader at 546/580 nm (excitation/emission). For PBMC proliferation, cells were plated and activated as above but incubated for only 16 h prior to addition of Alamar Blue. Plates were read after 6 h.
With `CCOP(=S)(OCC)Oc1nc(Cl)n(C(C)C)n1` the outcome was “inactive”. For `COP(=S)(OC)SCn1nnc2ccccc2c1=O`, the outcome was “inactive”. With `CC(C)=CC1C(C(=O)OCc2coc(Cc3ccccc3)c2)C1(C)C` (stereo not given) the AC50 was 10.8 µM (active). In the case of `CC(C)N1C(=O)c2ccccc2NS1(=O)=O`, the outcome is reported as “inactive”. In the case of `Clc1cccc(C(Cl)(Cl)Cl)n1`, the outcome is reported as “inactive”. For `CC(C)NC(=O)N1CC(=O)N(c2cc(Cl)cc(Cl)c2)C1=O`, the outcome was “inactive”. For `Cc1cnc(C2=NC(C)(C(C)C)C(=O)N2)c(C(=O)O)c1` (stereo not given), the outcome was “inactive”. With `CC1(C)CON(Cc2ccccc2Cl)C1=O` the outcome was “inactive”. In the case of `CCOC(=O)C(C)OC(=O)c1cc(Oc2ccc(C(F)(F)F)cc2Cl)ccc1[N+](=O)[O-]` (stereo not given), the outcome is reported as “inactive”. For `COCc1cnc(C2=NC(C)(C(C)C)C(=O)N2)c(C(=O)O)c1` (stereo not given), the outcome was “inactive”. With `Nc1c(Cl)c(Cl)nc(C(=O)O)c1Cl` the outcome was “inactive”. For `Nc1cnn(-c2ccccc2)c(=O)c1Cl`, the outcome was “inactive”. For `N#Cc1c[nH]cc1-c1cccc2c1OC(F)(F)O2`, the outcome was “inactive”. In the case of `O=P(O)(O)CCCl`, the outcome is reported as “inactive”. For `COCC(C)N(C(=O)CCl)c1c(C)csc1C` (stereo not given), the outcome was “inactive”. With `CC(C)Nc1nc(Cl)nc(NC(C)C)n1` the outcome was “inactive”. For `C=CCOC(=O)C(C)(C)OC(=O)c1cc(-n2c(=O)cc(C(F)(F)F)n(C)c2=O)ccc1Cl`, the outcome was “inactive”. In the case of `Nc1c(Cl)c(F)nc(OCC(=O)O)c1Cl`, the outcome is reported as “inactive”. With `O=C(O)c1c(Cl)ccc2cc(Cl)cnc12` the outcome was “inactive”. In the case of `COP(=O)(OC)O/C(C)=C/C(=O)N(C)C`, the outcome is reported as “inactive”. With `CC(C)C1(C)N=C(c2ncccc2C(=O)O)NC1=O` (stereo not given) the outcome was “inactive”. With `CCCN(CC)CC1COC2(CCC(C(C)(C)C)CC2)O1` (stereo not given) the outcome was “inactive”. For `CCN(CC)c1nc(C)cc(OP(=S)(OC)OC)n1`, the outcome was “inactive”. For `COC(=O)N(C(=O)N1CO[C@@]2(C(=O)OC)Cc3cc(Cl)ccc3C2=N1)c1ccc(OC(F)(F)F)cc1`, the AC50 was 5.81 µM (active). With `CC1(C)C(C=C(Cl)Cl)C1C(=O)OC(C#N)c1cccc(Oc2ccccc2)c1` (stereo not given) the outcome was “inactive”. In the case of `O=C1C2CC=CCC2C(=O)N1SC(Cl)(Cl)Cl` (stereo not given), the outcome is reported as “inactive”. In the case of `CCOc1cc(C(C)(C)C)ccc1C1COC(c2c(F)cccc2F)=N1` (stereo not given), the AC50 is reported as 20 µM (active). In the case of `N#CN=C1SCCN1Cc1ccc(Cl)nc1`, the outcome is reported as “inactive”. In the case of `COP(=S)(OC)Oc1ccc([N+](=O)[O-])c(C)c1`, the outcome is reported as “inactive”. With `CC(C)N1C(=O)N(c2ccccc2)CSC1=NC(C)(C)C` the AC50 was 27.8 µM (active). For `Clc1nc(Cl)nc(Nc2ccccc2Cl)n1`, the outcome was “inactive”. In the case of `CCNC(=O)NC(=O)C(C#N)=NOC`, the outcome is reported as “inactive”. For `Cc1cc(C)nc(Nc2ccccc2)n1`, the outcome was “inactive”. With `CCCCOCN(C(=O)CCl)c1c(CC)cccc1CC` the AC50 was 31.1 µM (active). With `CCNP(=S)(OC)O/C(C)=C/C(=O)OC(C)C` (stereo not given) the outcome was “inactive”. With `CS(=O)(=O)c1cc(C(F)(F)F)ccc1C(=O)c1cnoc1C1CC1` the outcome was “inactive”. With `CNC(=O)N(C)c1nnc(C(C)(C)C)s1` the outcome was “inactive”. For `CS(=O)(=O)c1ccc(C(=O)C2C(=O)CCCC2=O)c([N+](=O)[O-])c1`, the outcome was “inactive”. With `CCCC(=NOCC)C1=C(O)CC(CC(C)SCC)CC1=O` (stereo not given) the outcome was “inactive”. With `CCOP(=O)(OCC)Oc1nc(Cl)c(Cl)cc1Cl` the AC50 was 4.23 µM (active).
